About 83,000 compounds went through this panel and 20% of them were active in at least one assay; those are over-represented in the sample as a whole.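 Cell lines were cultured in 96-well plates, exposed to a single compound concentration, and assessed for percent growth 48 hours later.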 The source made the active and inactive calls. The calls were made as follows: active = growth percent below 10; inactive = the rest.
Columns and labels:
Assay in all cases: NCI-60 one-dose screen, 48 h (100 = growth as untreated, 0 = no growth, -100 = all killed)
Settings in all cases: 10 µM unless noted
HCT-15 colon = system: HCT-15 colon
HT29 colon = system: HT29 colon
SNB-75 CNS = system: SNB-75 CNS
SNB-19 CNS = system: SNB-19 CNS
U251 CNS = system: U251 CNS
PC-3 prostate = system: PC-3 prostate
SK-MEL-5 melanoma = system: SK-MEL-5 melanoma
UACC-62 melanoma = system: UACC-62 melanoma
LOX IMVI melanoma = system: LOX IMVI melanoma
SK-MEL-28 melanoma = system: SK-MEL-28 melanoma
SK-MEL-2 melanoma = system: SK-MEL-2 melanoma
EKVX NSCLC = system: EKVX NSCLC
SN12C renal = system: SN12C renal
UO-31 renal = system: UO-31 renal
TK-10 renal = system: TK-10 renal
ACHN renal = system: ACHN renal
CAKI-1 renal = system: CAKI-1 renal
A498 renal = system: A498 renal
CCRF-CEM leukemia = system: CCRF-CEM leukemia
MOLT-4 leukemia = system: MOLT-4 leukemia

Measured: growth

COc1cc(/C=C/C(=O)/C=C/c2ccc(-n3ccnc3)cc2)ccc1O
inactive: HCT-15 colon 82.2% | SNB-75 CNS 62.3% | SNB-19 CNS 76.9% | PC-3 prostate 62.4% | SK-MEL-5 melanoma 74% | UACC-62 melanoma 85.2% | SK-MEL-28 melanoma 86.7% | SK-MEL-2 melanoma 106% | EKVX NSCLC 97.9% | SN12C renal 76.6% | TK-10 renal 101% | ACHN renal 48.3% | CAKI-1 renal 91.5% | A498 renal 96.8% | CCRF-CEM leukemia 37.1% | MOLT-4 leukemia 33.4%
active: HT29 colon 3.46% | U251 CNS -0.424% | LOX IMVI melanoma -44% | UO-31 renal -25.7%

Cc1ccc2c(c1)/C(=N\N=C/c1cn(C(C)C)c3ccccc13)C(=O)N2
inactive: HCT-15 colon 28.6% | HT29 colon 11.3% | SNB-75 CNS 67.3% | SNB-19 CNS 76.5% | U251 CNS 63.6% | PC-3 prostate 34.7% | SK-MEL-5 melanoma 66% | UACC-62 melanoma 50.1% | LOX IMVI melanoma 20% | SK-MEL-28 melanoma 73.4% | SK-MEL-2 melanoma 81.2% | EKVX NSCLC 61.9% | SN12C renal 56.4% | UO-31 renal 57.8% | TK-10 renal 81.4% | ACHN renal 55.4% | CAKI-1 renal 64.4% | A498 renal 86.1%
active: CCRF-CEM leukemia 6.69% | MOLT-4 leukemia -10%

C=C(C)[C@@H]1CC[C@]2(C(=O)OC)CC[C@]3(C)[C@H](CC[C@@H]4[C@@]5(C)CC/C(=N\OCCC(=NCCC#N)NOCCC#N)C(C)(C)[C@@H]5CC[C@]43C)[C@@H]12
inactive: HCT-15 colon 34.3% [100 µM] | SNB-75 CNS 18.4% [100 µM] | SNB-19 CNS 28.9% [100 µM] | LOX IMVI melanoma 14.6% [100 µM] | SK-MEL-28 melanoma 29.2% [100 µM] | SK-MEL-2 melanoma 36.2% [100 µM] | EKVX NSCLC 53.1% [100 µM] | UO-31 renal 19% [100 µM] | TK-10 renal 37.9% [100 µM] | ACHN renal 13.9% [100 µM] | CAKI-1 renal 18.5% [100 µM]
active: HT29 colon 3.88% [100 µM] | U251 CNS -39.7% [100 µM] | PC-3 prostate 4.49% [100 µM] | SK-MEL-5 melanoma -84.7% [100 µM] | UACC-62 melanoma -25.8% [100 µM] | SN12C renal -71.9% [100 µM] | A498 renal -0.384% [100 µM] | CCRF-CEM leukemia 7.42% [100 µM] | MOLT-4 leukemia -26.8% [100 µM]

COc1cc(C)cc2oc3oc(=O)c(C(=O)c4cc5cc(Br)ccc5o4)cc3c(=O)c12
inactive: HCT-15 colon 103% | HT29 colon 110% | SNB-75 CNS 86.6% | SNB-19 CNS 100% | U251 CNS 102% | PC-3 prostate 102% | SK-MEL-5 melanoma 102% | UACC-62 melanoma 99.9% | LOX IMVI melanoma 97.4% | SK-MEL-28 melanoma 106% | SK-MEL-2 melanoma 114% | EKVX NSCLC 100% | SN12C renal 97.6% | UO-31 renal 72.7% | TK-10 renal 121% | ACHN renal 95.8% | CAKI-1 renal 91.8% | A498 renal 92.2% | CCRF-CEM leukemia 120% | MOLT-4 leukemia 106%

CCN(CC)c1ccc2cc(NC(=O)OCCNC(=O)CCNC(=O)[C@H](CC(C)C)NC(=O)C(C)(C)NC(=O)C(C)(C)NC(=O)[C@H](CC(C)C)NC(=O)CCNC(=O)C(C)(C)NC(=O)[C@H](CC(C)C)NC(=O)CCNC(=O)[C@@](C)(CC)NC(=O)[C@H](C)NC(=O)CCNC(=O)C(C)(C)NC(=O)[C@H](C)NC(=O)[C@@H]3CCCN3C(=O)[C@@](C)(CC)NC(=O)[C@H](Cc3ccccc3)NC(=O)C3CCCN3C(=O)C(C)(C)NC(=O)C3CCCN3C(=O)C(C)(C)NC(C)=O)c(=O)oc2c1 (stereo not given in full)
active: HCT-15 colon -93.3% | HT29 colon -81.4% | SNB-75 CNS -91.6% | SNB-19 CNS -76.5% | U251 CNS -85.6% | PC-3 prostate -91.2% | SK-MEL-5 melanoma -100% | UACC-62 melanoma -76.2% | LOX IMVI melanoma -85% | SK-MEL-28 melanoma -84.1% | SK-MEL-2 melanoma -80.4% | EKVX NSCLC -100% | SN12C renal -74.6% | UO-31 renal -80.5% | TK-10 renal -93.3% | ACHN renal -85.4% | CAKI-1 renal -92.4% | A498 renal -98.5% | CCRF-CEM leukemia -63.5% | MOLT-4 leukemia -62%

COc1ccc(NCc2cn(-c3ccc(C(=O)O)cc3)nc2-c2ccc(C(=O)O)cc2)cc1C(F)(F)F
active: CCRF-CEM leukemia -50.4%
inactive: HCT-15 colon 105% | HT29 colon 101% | SNB-75 CNS 84% | SNB-19 CNS 96.4% | U251 CNS 93.7% | PC-3 prostate 102% | SK-MEL-5 melanoma 94.8% | UACC-62 melanoma 94.3% | LOX IMVI melanoma 97.4% | SK-MEL-28 melanoma 97.3% | SK-MEL-2 melanoma 106% | EKVX NSCLC 84.2% | SN12C renal 95.3% | UO-31 renal 88.1% | TK-10 renal 83% | ACHN renal 98.1% | CAKI-1 renal 86.3% | A498 renal 81.2% | MOLT-4 leukemia 123%

Nc1cc(N)c(N=Nc2ccc(S(=O)(=O)O)cc2)cc1N=Nc1ccc(-c2ccc(N=Nc3ccc(O)c(C(=O)O)c3)cc2)cc1
inactive: HCT-15 colon 103% | HT29 colon 103% | SNB-75 CNS 98.9% | SNB-19 CNS 95.6% | U251 CNS 101% | PC-3 prostate 98.2% | SK-MEL-5 melanoma 101% | UACC-62 melanoma 94.6% | LOX IMVI melanoma 100% | SK-MEL-28 melanoma 106% | SK-MEL-2 melanoma 103% | EKVX NSCLC 97.1% | SN12C renal 102% | UO-31 renal 79.8% | TK-10 renal 142% | ACHN renal 99.8% | CAKI-1 renal 90% | A498 renal 108% | CCRF-CEM leukemia 98% | MOLT-4 leukemia 102%

Cc1cc(SC#N)ncn1
inactive: HCT-15 colon 102% | HT29 colon 108% | SNB-75 CNS 86.7% | SNB-19 CNS 103% | U251 CNS 103% | PC-3 prostate 107% | SK-MEL-5 melanoma 100% | UACC-62 melanoma 93.5% | LOX IMVI melanoma 93.7% | SK-MEL-28 melanoma 114% | SK-MEL-2 melanoma 66.9% | EKVX NSCLC 101% | SN12C renal 94.9% | UO-31 renal 96.2% | TK-10 renal 101% | ACHN renal 98.4% | CAKI-1 renal 98.9% | A498 renal 102% | CCRF-CEM leukemia 88% | MOLT-4 leukemia 109%

CCCCOC(=O)c1cccc([N+](=O)[O-])c1
inactive: HCT-15 colon 118% | HT29 colon 107% | SNB-75 CNS 94.9% | SNB-19 CNS 113% | U251 CNS 97.4% | PC-3 prostate 95% | SK-MEL-5 melanoma 110% | UACC-62 melanoma 108% | LOX IMVI melanoma 108% | SK-MEL-28 melanoma 119% | SK-MEL-2 melanoma 113% | EKVX NSCLC 93.4% | SN12C renal 108% | UO-31 renal 94.7% | TK-10 renal 111% | ACHN renal 112% | CAKI-1 renal 105% | A498 renal 94.7% | MOLT-4 leukemia 122%
active: CCRF-CEM leukemia 1.56%

Nc1cccc2c1C(=O)c1cccc(NC(=O)c3ccccc3)c1C2=O
inactive: HCT-15 colon 28.6% | SNB-19 CNS 45.3% | U251 CNS 22.9% | PC-3 prostate 32.5% | SK-MEL-5 melanoma 12.3% | UACC-62 melanoma 48.4% | SK-MEL-28 melanoma 44.6% | SK-MEL-2 melanoma 33.4% | SN12C renal 47.1% | TK-10 renal 32.1% | ACHN renal 41.5% | CAKI-1 renal 12% | A498 renal 16.7% | CCRF-CEM leukemia 12.6% | MOLT-4 leukemia 41%
active: HT29 colon 2.96% | SNB-75 CNS 6% | LOX IMVI melanoma 8.96% | EKVX NSCLC 2.26% | UO-31 renal 9.99%

C#C[C@]1(O)CC[C@H]2[C@@H]3CC=C4c5nc(N)sc5CC[C@]4(C)[C@H]3CC[C@@]21C
active: SNB-75 CNS -5.36%
inactive: HCT-15 colon 42.4% | HT29 colon 41.6% | SNB-19 CNS 71.6% | U251 CNS 38.1% | PC-3 prostate 47.5% | SK-MEL-5 melanoma 60.4% | UACC-62 melanoma 30.3% | LOX IMVI melanoma 55.4% | SK-MEL-28 melanoma 57.1% | SK-MEL-2 melanoma 58.8% | EKVX NSCLC 53.7% | SN12C renal 82.2% | UO-31 renal 90.4% | TK-10 renal 80.4% | ACHN renal 79.6% | CAKI-1 renal 54.9% | A498 renal 36.4% | CCRF-CEM leukemia 77.7% | MOLT-4 leukemia 36.9%

CCCCN(CC)CC(CC)Nc1cc(OC)cc2cccnc12 (stereo not given)
inactive: HCT-15 colon 97.2% | HT29 colon 103% | SNB-75 CNS 100% | SNB-19 CNS 110% | U251 CNS 101% | PC-3 prostate 96.5% | SK-MEL-5 melanoma 99.9% | UACC-62 melanoma 106% | LOX IMVI melanoma 114% | SK-MEL-28 melanoma 121% | SK-MEL-2 melanoma 115% | EKVX NSCLC 128% | SN12C renal 99.7% | UO-31 renal 102% | TK-10 renal 100% | ACHN renal 104% | CAKI-1 renal 111% | A498 renal 112% | CCRF-CEM leukemia 99.6% | MOLT-4 leukemia 111%

O=C(C[n+]1ccn(CC(OCc2ccc(Cl)cc2Cl)c2ccc(Cl)cc2Cl)c1)c1ccc(F)cc1 (stereo not given)
active: HT29 colon -73.8% | SNB-75 CNS -99% | SNB-19 CNS -95.9% | U251 CNS -81.7% | PC-3 prostate -88.5% | SK-MEL-5 melanoma -99.3% | UACC-62 melanoma -95.8% | LOX IMVI melanoma -87.4% | SK-MEL-28 melanoma -95.5% | SK-MEL-2 melanoma -88% | EKVX NSCLC -77.8% | SN12C renal -93.5% | TK-10 renal -46.1% | A498 renal -12.3% | CCRF-CEM leukemia -12.1% | MOLT-4 leukemia -19.9%
inactive: HCT-15 colon 75.7% | UO-31 renal 84.1% | ACHN renal 26.5% | CAKI-1 renal 79.7%

CC1(C)CC[C@]2(C(=O)O)CC[C@]3(C)C(=CC[C@@H]4[C@@]5(C)C/C(=C/c6cccnc6)[C@H](O)C(C)(C)[C@@H]5CC[C@]43C)[C@@H]2C1
active: HCT-15 colon -5.12% [100 µM] | HT29 colon -79.4% [100 µM] | U251 CNS -8.69% [100 µM] | PC-3 prostate 4.87% [100 µM] | SK-MEL-5 melanoma -77.1% [100 µM] | UACC-62 melanoma -56% [100 µM] | LOX IMVI melanoma -87.1% [100 µM] | SK-MEL-28 melanoma -35.3% [100 µM] | SK-MEL-2 melanoma -29.9% [100 µM] | EKVX NSCLC 0.843% [100 µM] | SN12C renal 6.59% [100 µM] | UO-31 renal -57.6% [100 µM] | TK-10 renal 1.87% [100 µM] | ACHN renal 2.77% [100 µM] | CAKI-1 renal 5.69% [100 µM] | CCRF-CEM leukemia 1.37% [100 µM] | MOLT-4 leukemia 4.37% [100 µM]
inactive: SNB-75 CNS 19.5% [100 µM] | SNB-19 CNS 16.6% [100 µM] | A498 renal 23.9% [100 µM]

Reference: PubChem BioAssay (NCI)
